Experimental data reported in PubChem BioAssay AID1645838 (ICCB-Longwood Screening Facility, Harvard Medical School, 2021).
Hit rate of the full screen: of about 2,000 compounds, about 100 (5%) were called active. No stated cut-off is given here; in the data, active means z-score above about 2; inactive means the rest. Many of the other results were omitted from the sample, so actives are more common in it than they were.

Experiment: modulators of mitochondrial supercomplex assembly, cell-based, luminescence, Hoechst nuclei count (AID 1645838);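 further: control cybrid cells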
Conditions: Cells, luminescence/Hoechst cell count ratio, supercomplex reporter; for z-score: stronger effect = higher value; for cell count: measured here: cell number, Hoechst nuclei count
[1] = library stock concentration (final well concentration not given) 80 uM
[2] = library stock concentration (final well concentration not given) 400 uM
[3] = library stock concentration (final well concentration not given) 2 mM
[4] = library stock concentration (final well concentration not given) 10 mM
[5] = library stock concentration (final well concentration not given) 46 uM
[6] = library stock concentration (final well concentration not given) 278 uM
[7] = library stock concentration (final well concentration not given) 1.67 mM

With `C[C@@H](O)CCC[C@@H](O)/C=C/[C@@H]1[C@@H](CCCCCCC(=O)O)[C@@H](O)C[C@H]1O` the z-score was -0.0165 (inactive) and the cell count was 5060.

In the case of `NC(=O)c1ccc(-c2nc(-c3ccc4c(c3)OCO4)c(-c3ccccn3)[nH]2)cc1`, the z-score is reported as -0.0341 (inactive) and the cell count is reported as 5380.

With `NC(=O)c1ccc2nc(-c3ccc(Oc4ccc(Cl)cc4)cc3)[nH]c2c1` the z-score [1] was 0.235 (inactive), the z-score [2] was 0.636 (inactive) and the z-score [3] was 0.25 (inactive). The z-score [4] was 2.04 (active), the cell count [1] was 4680 and the cell count [2] was 4440. It also gave a cell count [3] of 4560 and a cell count [4] of 3840.

For `NC(=O)c1ccc(-c2nc(-c3ccc4c(c3)OCCO4)c(-c3ccccn3)[nH]2)cc1`, the z-score was 0.107 (inactive) and the cell count was 5540.

With `CCCCCCCCCCCSCC(=O)O` the z-score was -0.636 (inactive) and the cell count was 5540.

For `CCCCCC(O)/C=C/C=O` (stereo not given), the z-score was -0.635 (inactive) and the cell count was 5350.

For `CCCCCC(=O)/C=C/C=O`, the z-score was 3.38 (active) and the cell count was 4570.

With `CCCCCCCCCCCCCCCC(=O)NC(C)C` the z-score was -0.641 (inactive) and the cell count was 5670.

For `CCCCCC/C=C\CCCCCCCC(=O)OCC`, the z-score was -0.872 (inactive) and the cell count was 5340.

In the case of `Cc1ccc(C)c(-n2sc3cc(F)ccc3c2=O)c1`, the z-score [5] is reported as -0.174 (inactive), the z-score [6] is reported as -0.302 (inactive) and the z-score [7] is reported as -1.02 (inactive). The z-score [4] was 1.44 (inactive), the cell count [5] was 7370 and the cell count [6] was 6230. The cell count [7] was 7150 and the cell count [4] was 2660.

In the case of `CS(=O)(=O)N1CCc2c(-c3cnc(N)nc3)nc(N3CCOCC3)nc21`, the outcome (library stock 10 mM) is reported as “inactive; censored for cell count”, the z-score [1] is reported as -0.156 (inactive) and the z-score [2] is reported as 0.294 (inactive). The z-score [3] was 1.97 (active), the cell count [1] was 5660 and the cell count [2] was 4440. For the same compound, the cell count [3] was 2590.

With `CC1=C(C(=O)Nc2ccccc2C)C(c2cccc([N+](=O)[O-])c2)C2=C(CCCC2=O)N1` (stereo not given) the z-score [1] was 0.502 (inactive), the z-score [2] was 0.355 (inactive) and the z-score [3] was -0.0592 (inactive). The z-score [4] was 0.0886 (inactive), the cell count [1] was 4870 and the cell count [2] was 4830. It also gave a cell count [3] of 4490 and a cell count [4] of 4680.

In the case of `CCCCCCCCCCCCCCCCC/C=C\C(=O)O`, the z-score is reported as 0.0429 (inactive) and the cell count is reported as 4620.

With `CCCCCCCC/C=C\CCCCCCCC(=O)NCC` the z-score was 0.358 (inactive) and the cell count was 5660.

For `CCCCCCCC(=O)OC[C@H](CO)OC(=O)CCCCCCC`, the z-score was -0.0675 (inactive) and the cell count was 5320.

For `CCCCCc1ccc(C=CC(=O)Nc2ccccc2C(=O)O)cc1`, the z-score [5] was 0.0102 (inactive), the z-score [6] was -0.157 (inactive) and the z-score [7] was -0.383 (inactive). For the same compound, the z-score [4] was -0.45 (inactive), the cell count [5] was 6840 and the cell count [6] was 6660. The cell count [7] was 6860 and the cell count [4] was 6620.

In the case of `CCCCN(Cc1ccc(C(=O)NO)cc1)C(=O)Nc1ccccc1`, the z-score [1] is reported as -0.413 (inactive), the z-score [2] is reported as -0.344 (inactive) and the z-score [3] is reported as 0.545 (inactive). For the same compound, the z-score [4] was 1.99 (active), the cell count [1] was 5840 and the cell count [2] was 5790. For the same compound, the cell count [3] was 4990 and the cell count [4] was 3280.

For `CC(C)[C@H](C(=O)Nc1ccc(C(=O)NO)cc1)c1ccccc1`, the outcome was “inactive; censored for cell count”.
